# Experimental data taken from the supplement of paper PMC10849652.
# Targets with a hit are over-represented here; the source holds about 8,800 in all. About 0.5% of all pairs of compound and target were hits. A number with no mark means an inactive call.
# How the values were obtained:
# Assay in all cases: log2 fold change, soluble protein after heating vs DMSO (PISA); higher = thermal stabilisation; K562 lysate, 10 uM; active = over 0.2 and 3.5 SD of the protein, either way, in both replicates (recomputed)
# [1] = compound: CCCS(=O)(=O)Nc1ccc(F)c(C(=O)c2c[nH]c3ncc(-c4ccc(Cl)cc4)cc23)c1F [vemurafenib]
# Summary of the method: (§1)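 K562 pellets were dounce-homogenised in PBS pH 7.4 with 1 mM MgCl2, and the crude extract at 1 mg/mL protein was treated with 10 μM compound for 30 min. Aliquots were heated for 3 min across 48°C-58°C, pooled, and brought to 0.5% NP-40 at 4°C; soluble protein was the supernatant after 21,000xg for 90 min. Soluble protein was quantified by TMTpro 16plex LC-MS/MS with channel sums equalised, and reported as log2 fold change in thermal stability against DMSO controls, with values from duplicates.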
# [2] = compound: CCCS(=O)(=O)Nc1ccc(F)c(C(=O)c2c[nH]c3ncc(Cl)cc23)c1F
# Summary of the method: as §1
# [3] = compound: CCN(CCCOc1ccc2c(Nc3cc(CC(=O)Nc4cccc(F)c4)[nH]n3)ncnc2c1)CCOP(=O)(O)O [barasertib]
# Summary of the method: as §1
# [4] = compound: CC[C@@H]1C(=O)N(C)c2cnc(Nc3ccc(C(=O)NC4CCN(C)CC4)cc3OC)nc2N1C1CCCC1
# Summary of the method: as §1
# [5] = compound: CC[C@@H]1C(=O)N(C)c2cnc(Nc3ccc(C(=O)N[C@H]4CC[C@H](N5CCN(CC6CC6)CC5)CC4)cc3OC)nc2N1C(C)C [volasertib]
# Summary of the method: as §1
# [6] = compound: CCn1c(C(=O)N(C2CC2)C2CC2)cc2c3c(ncn3C)c(Nc3cc(C)n(C)n3)nc21
# Summary of the method: as §1
# [7] = compound: CCn1cc(-c2ccnc3[nH]c(-c4cccc(CN(C)C)c4)cc23)c(-c2ccc(NC(=O)N(C)C)cc2)n1
# Summary of the method: as §1
# [8] = compound: CN1CCC(CNc2ccc3ncc(-c4cccc(OC(F)(F)F)c4)n3n2)CC1
# Summary of the method: as §1
# [9] = compound: CN1CCN(CCOc2cc(OC3CCOCC3)c3c(Nc4c(Cl)ccc5c4OCO5)ncnc3c2)CC1 [saracatinib]
# Summary of the method: as §1
# [10] = compound: CN1CCN(c2nc(C3=C(c4c[nH]c5ccccc45)C(=O)NC3=O)c3ccccc3n2)CC1 [sotrastaurin]
# Summary of the method: as §1
# Chain of UniProt O00471 (O00471 whole entry, looked up): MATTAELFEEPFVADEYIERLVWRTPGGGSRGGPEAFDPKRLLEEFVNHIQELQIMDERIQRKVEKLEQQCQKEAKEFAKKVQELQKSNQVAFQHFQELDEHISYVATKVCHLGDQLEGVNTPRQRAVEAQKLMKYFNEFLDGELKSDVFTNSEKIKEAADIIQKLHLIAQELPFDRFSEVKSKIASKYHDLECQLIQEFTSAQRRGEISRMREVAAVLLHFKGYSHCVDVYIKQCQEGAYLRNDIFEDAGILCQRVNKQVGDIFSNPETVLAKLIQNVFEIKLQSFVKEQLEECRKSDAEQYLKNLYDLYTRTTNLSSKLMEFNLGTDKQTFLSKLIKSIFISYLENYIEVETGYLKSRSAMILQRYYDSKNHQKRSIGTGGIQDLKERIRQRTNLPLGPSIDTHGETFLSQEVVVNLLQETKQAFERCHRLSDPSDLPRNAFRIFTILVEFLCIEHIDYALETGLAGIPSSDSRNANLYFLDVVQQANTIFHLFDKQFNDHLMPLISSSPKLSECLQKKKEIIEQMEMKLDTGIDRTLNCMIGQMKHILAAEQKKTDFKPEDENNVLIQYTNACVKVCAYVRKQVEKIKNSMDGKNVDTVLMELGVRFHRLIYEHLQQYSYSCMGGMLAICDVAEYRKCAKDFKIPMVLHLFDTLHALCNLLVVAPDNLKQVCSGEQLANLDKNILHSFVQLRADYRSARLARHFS
# Chain of UniProt Q9UI10 (Q9UI10 whole entry, looked up): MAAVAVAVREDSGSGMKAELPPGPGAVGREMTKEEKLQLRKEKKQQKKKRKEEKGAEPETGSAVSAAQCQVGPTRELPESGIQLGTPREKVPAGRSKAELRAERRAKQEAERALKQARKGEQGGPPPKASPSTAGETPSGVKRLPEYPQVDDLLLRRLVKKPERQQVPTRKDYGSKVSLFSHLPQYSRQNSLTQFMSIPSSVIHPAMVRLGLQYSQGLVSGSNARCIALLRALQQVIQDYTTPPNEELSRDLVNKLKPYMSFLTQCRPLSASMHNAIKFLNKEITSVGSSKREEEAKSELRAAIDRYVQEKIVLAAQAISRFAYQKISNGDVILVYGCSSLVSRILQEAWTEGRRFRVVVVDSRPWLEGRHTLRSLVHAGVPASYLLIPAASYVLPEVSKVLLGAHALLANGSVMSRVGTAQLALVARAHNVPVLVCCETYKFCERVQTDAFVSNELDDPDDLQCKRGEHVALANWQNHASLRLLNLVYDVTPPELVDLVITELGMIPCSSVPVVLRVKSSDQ
# Chain of UniProt Q92562 (Q92562 whole entry, looked up): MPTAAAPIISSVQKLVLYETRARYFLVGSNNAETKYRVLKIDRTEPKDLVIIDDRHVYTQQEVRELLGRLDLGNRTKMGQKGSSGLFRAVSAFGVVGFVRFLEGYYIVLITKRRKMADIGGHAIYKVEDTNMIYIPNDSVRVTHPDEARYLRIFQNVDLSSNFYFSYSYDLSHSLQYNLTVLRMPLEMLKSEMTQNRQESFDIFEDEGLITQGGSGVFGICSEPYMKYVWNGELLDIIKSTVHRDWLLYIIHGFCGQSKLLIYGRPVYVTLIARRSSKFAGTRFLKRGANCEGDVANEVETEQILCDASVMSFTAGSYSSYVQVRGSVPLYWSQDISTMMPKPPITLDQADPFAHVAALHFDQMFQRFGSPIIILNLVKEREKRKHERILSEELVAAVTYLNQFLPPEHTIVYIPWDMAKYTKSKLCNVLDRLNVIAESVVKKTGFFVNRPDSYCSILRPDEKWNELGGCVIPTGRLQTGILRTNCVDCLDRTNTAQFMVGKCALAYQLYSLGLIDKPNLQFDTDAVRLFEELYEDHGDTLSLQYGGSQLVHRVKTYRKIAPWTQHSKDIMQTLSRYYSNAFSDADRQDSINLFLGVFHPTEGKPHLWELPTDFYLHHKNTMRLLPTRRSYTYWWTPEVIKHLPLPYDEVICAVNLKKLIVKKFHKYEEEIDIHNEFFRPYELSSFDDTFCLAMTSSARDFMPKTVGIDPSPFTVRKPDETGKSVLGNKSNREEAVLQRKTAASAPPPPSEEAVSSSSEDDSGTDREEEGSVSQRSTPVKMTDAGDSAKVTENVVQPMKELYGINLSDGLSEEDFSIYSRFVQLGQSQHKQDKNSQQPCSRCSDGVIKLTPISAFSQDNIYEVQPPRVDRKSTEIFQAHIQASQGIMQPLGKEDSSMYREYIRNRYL
# Chain of UniProt P11171 (P11171 whole entry, looked up): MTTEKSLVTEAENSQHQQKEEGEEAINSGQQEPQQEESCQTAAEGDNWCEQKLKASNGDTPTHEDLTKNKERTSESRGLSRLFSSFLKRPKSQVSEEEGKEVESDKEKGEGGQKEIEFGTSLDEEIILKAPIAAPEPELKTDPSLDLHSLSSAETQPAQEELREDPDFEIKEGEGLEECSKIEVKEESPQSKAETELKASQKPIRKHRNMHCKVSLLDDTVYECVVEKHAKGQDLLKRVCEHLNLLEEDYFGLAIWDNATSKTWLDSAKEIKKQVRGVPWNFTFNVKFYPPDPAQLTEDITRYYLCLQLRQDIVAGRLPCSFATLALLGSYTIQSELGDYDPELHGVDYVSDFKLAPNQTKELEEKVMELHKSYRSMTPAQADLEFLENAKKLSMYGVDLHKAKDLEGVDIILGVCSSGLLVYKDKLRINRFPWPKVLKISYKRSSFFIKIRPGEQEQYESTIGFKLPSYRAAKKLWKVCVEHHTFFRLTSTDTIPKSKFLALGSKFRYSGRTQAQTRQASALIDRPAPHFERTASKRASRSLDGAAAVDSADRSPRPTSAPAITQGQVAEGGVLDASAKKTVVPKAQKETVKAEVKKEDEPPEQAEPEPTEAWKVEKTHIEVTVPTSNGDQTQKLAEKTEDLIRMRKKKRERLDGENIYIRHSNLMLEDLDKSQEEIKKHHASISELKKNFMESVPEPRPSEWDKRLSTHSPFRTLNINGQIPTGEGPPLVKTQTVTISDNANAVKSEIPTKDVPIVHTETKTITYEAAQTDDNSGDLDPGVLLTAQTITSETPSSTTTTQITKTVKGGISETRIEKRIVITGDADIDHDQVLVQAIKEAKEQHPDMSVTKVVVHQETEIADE
# Chain of UniProt Q13409 (Q13409 whole entry, looked up): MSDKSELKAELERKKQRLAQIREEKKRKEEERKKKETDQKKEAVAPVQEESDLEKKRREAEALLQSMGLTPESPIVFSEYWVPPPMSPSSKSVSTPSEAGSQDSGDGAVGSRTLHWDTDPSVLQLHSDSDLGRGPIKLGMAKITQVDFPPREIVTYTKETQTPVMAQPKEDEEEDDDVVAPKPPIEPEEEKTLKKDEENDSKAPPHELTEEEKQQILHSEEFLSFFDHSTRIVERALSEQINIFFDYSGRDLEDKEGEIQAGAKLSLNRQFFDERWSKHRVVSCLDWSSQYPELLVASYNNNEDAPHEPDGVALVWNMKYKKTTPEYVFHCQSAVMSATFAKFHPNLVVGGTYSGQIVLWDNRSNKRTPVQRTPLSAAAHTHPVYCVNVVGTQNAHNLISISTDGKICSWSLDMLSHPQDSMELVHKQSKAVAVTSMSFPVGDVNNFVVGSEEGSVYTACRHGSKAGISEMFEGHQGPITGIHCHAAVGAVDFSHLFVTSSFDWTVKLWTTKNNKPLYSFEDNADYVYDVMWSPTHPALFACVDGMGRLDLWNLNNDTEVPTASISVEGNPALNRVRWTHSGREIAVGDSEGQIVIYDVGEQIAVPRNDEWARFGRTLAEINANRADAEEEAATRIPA
# Chain of UniProt Q8N9F7 (Q8N9F7 whole entry, looked up): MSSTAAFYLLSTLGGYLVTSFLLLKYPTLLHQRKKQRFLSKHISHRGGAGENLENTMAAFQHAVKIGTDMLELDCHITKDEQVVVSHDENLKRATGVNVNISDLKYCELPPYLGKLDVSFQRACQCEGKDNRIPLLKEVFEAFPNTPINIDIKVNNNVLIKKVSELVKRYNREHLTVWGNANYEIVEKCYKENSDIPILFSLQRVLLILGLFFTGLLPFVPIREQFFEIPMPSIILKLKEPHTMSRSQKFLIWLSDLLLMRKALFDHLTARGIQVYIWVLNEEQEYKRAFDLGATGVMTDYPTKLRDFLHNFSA
# Chain of UniProt Q15717 (Q15717 whole entry, looked up): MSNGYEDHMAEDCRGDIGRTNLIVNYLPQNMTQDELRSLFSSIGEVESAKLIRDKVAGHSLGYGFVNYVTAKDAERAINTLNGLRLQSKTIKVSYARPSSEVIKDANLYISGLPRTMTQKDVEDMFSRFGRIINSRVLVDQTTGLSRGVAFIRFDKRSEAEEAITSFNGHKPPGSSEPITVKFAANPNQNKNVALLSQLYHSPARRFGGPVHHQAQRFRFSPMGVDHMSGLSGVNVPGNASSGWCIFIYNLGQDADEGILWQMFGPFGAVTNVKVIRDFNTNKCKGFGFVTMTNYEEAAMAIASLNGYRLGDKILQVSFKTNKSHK
# Chain of UniProt Q9BQI3 (Q9BQI3 whole entry, looked up): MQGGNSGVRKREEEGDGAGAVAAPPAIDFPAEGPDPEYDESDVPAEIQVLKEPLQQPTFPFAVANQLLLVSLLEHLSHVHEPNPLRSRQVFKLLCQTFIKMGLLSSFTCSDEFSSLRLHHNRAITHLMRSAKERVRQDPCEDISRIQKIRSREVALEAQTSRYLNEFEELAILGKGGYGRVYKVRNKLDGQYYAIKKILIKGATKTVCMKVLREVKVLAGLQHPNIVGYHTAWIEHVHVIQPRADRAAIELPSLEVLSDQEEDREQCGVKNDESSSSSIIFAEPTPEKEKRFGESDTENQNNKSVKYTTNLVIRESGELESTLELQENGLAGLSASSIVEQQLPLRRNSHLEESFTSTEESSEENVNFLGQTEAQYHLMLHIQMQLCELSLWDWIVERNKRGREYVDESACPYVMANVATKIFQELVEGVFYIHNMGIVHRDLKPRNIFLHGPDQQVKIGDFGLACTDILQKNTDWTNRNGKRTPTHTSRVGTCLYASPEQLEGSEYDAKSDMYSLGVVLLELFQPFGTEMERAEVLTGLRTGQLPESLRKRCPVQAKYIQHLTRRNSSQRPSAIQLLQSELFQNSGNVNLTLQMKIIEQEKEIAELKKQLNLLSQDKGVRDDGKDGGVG
Target,log2 fold change [1],log2 fold change [2],log2 fold change [3],log2 fold change [4],log2 fold change [5],log2 fold change [6],log2 fold change [7],log2 fold change [8],log2 fold change [9],log2 fold change [10]
GAPVD1 isoform 6 (UniProt Q14C86),0.011,0.006,0.01,-0.077,-0.036,0.027,0.046,-0.083,0.014,0.012
ERLIN1 (UniProt O75477),0.01,0.013,0.008,-0.037,-0.029,0.033,1.01,-0.059,0.041,-0.023
FBXO38 (UniProt Q6PIJ6),-0.042,-0.024,0.052,-0.121,0.037,0.028,0.006,0.036,-0.039,0.027
DYNC1I2 isoform 2 (UniProt Q13409),-0.073,0.042,-0.123,0.132,-0.039,0.035,-0.022,0.082,-0.077,0.006
EIF3I (UniProt Q13347),0.017,0.025,0.017,-0.113,-0.078,0.011,-0.034,-0.03,-0.008,0.027
GCN1 (UniProt Q92616),0.025,0.004,0.061,-0.107,-0.084,0.082,-0.05,-0.07,0.015,-0.006
EGLN1 (UniProt Q9GZT9),-0.052,-0.041,-0.025,-0.078,-0.076,0.007,0.019,-0.001,0.029,0.034
GABPB1 (UniProt Q06547),-0.05,0.01,0.014,-0.024,0.025,0.006,0.193,-0.199,0.057,0.023
GART (UniProt P22102),0.007,0.001,0.028,-0.066,-0.054,0.038,0.124,-0.013,0.011,-0.023
EPN2 (UniProt O95208),0.019,0.027,0.043,0.044,0.016,-0.002,-0.417 (active),0.08,0.004,0.002
DUS2 (UniProt Q9NX74),0.022,0.032,-0.026,-0.033,-0.071,-0.016,-0.095,0.023,-0.095,-0.017
EPB41 (UniProt P11171),-0.051,0.005,-0.009,-0.033,-0.02,0.022,0.026,-0.135,0.014,0.026
FOXJ3 (UniProt Q9UPW0),0.111,0.124,0.038,0.054,-0.096,0.02,0.032,-0.08,0.023,0.018
GCDH (UniProt Q92947),0.031,0.025,-0.054,0.002,0.022,-0.003,-0.07,-0.077,-0.041,-0.041
EFCAB14 (UniProt O75071),0.022,0.001,-0.01,0.039,0.008,-0.042,-0.058,0.047,0.023,0.005
FOXK1 (UniProt P85037),-0.01,0.008,0.025,-0.007,-0.019,0.013,-0.014,0.026,0.005,-0.012
EIF2AK1 (UniProt Q9BQI3),-0.004,-0.05,0.019,-0.016,-0.287 (active),-0.002,-0.001,-0.037,-0.019,0
FTSJ1 (UniProt Q9UET6),-0.036,-0.006,-0.043,-0.04,-0.056,-0.003,0.067,0.027,-0.018,0.089
EXTL2 (UniProt Q9UBQ6),-0.052,0.066,0.057,-0.13,0.019,0.03,-0.198,0.078,-0.017,-0.026
GATAD2A isoform 3 (UniProt Q86YP4),-0.014,0.019,0.008,0.012,-0.014,-0.004,-0.058,0.022,0.022,-0.002
FIG4 (UniProt Q92562),0.107,0.071,-0.085,-0.201,-0.012,-0.045,0.104,-0.012,0.032,0.092
GCLM (UniProt P48507),0.014,0.025,-0.007,0,-0.015,-0.013,-0.011,-0.012,0.011,-0.022
EIF2B4 isoform 2 (UniProt Q9UI10),-0.034,0.02,0.006,-0.038,-0.017,-0.004,-0.02,0.002,0.006,-0.004
EEF1AKNMT (UniProt Q8N6R0),-0.007,0.041,0.008,-0.08,-0.026,0.053,-0.026,-0.031,-0.017,0.008
ESYT2 (UniProt H7BXI1),-0.047,-0.044,0.046,-0.065,-0.036,-0.009,0.037,-0.068,0.033,-0.003
FASTKD2 (UniProt Q9NYY8),-0.014,-0.002,0.037,0.004,-0.036,0.011,-0.072,0.03,0.012,0.014
GDPD1 (UniProt Q8N9F7),0.116,0.055,-0.005,0.041,-0.008,0.004,0.074,-0.032,-0.023,0.005
ELAVL1 isoform 2 (UniProt Q15717),0.035,0.024,-0.013,-0.03,-0.029,0.035,0.013,-0.083,-0.001,0.024
ENO2 (UniProt P09104),0.05,0.008,-0.132,0.044,0.046,-0.069,-0.231,0.319 (active),0.06,0.034
EXOC5 (UniProt O00471),0.033,0.03,0.044,-0.036,-0.081,0.02,0.068,-0.115,0.044,0.022
